In all, about 16,000 compounds went through this assay and about 2,600 (16%) were called active. About 20% were inconclusive and are not listed. The call rests on the fitted dose curve; in most records, active means well fitted curve in the direction sought with a large enough effect; inconclusive means small, poorly fitted or top-dose-only effect, or effect the other way; inactive means no such curve, though single readings can be large or run the other way. The list is a sample of the results.
On the % scale 0 is the no-effect control and ±100 the full control effect.

The target of the assay is Cytochrome P450 2D6 (Homo sapiens) (UniProt P10635). The experiment in a line: Cytochrome panel assay with activity outcomes. The note with it: recombinant CYP, pro-luciferin dealkylation, luminescence, p450-cyp2d6; series mostly up to 57.1 µM; activity, negative = inhibition: at the top concentration.
Chain of Cytochrome P450 2D6 (Homo sapiens) (P10635 whole entry, looked up): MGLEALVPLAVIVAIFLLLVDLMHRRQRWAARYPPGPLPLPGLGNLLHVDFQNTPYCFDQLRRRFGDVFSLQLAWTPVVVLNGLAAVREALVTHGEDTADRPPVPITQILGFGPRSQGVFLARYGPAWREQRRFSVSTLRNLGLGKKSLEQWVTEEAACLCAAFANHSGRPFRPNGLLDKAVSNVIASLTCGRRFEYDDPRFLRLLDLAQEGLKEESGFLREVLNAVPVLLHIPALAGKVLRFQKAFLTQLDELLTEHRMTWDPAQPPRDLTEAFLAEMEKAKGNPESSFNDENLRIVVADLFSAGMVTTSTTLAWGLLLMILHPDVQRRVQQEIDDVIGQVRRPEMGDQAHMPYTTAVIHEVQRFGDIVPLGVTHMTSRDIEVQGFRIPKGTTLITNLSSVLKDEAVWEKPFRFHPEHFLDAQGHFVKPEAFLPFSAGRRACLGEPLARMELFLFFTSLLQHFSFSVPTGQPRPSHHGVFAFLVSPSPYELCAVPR
As to `COc1ccc(-c2[nH]c(-c3ccc(C(=O)O)cc3)nc2-c2ccccc2)cc1`, the “activity, negative = inhibition” value was -3.85% (inactive).
Still for that read-out and setting: in the case of `NCCS` it was -1.11% (inactive).
Regarding `Cc1ccc(C(c2nnnn2C2CCCC2)N2CCN3CCCC3C2)cc1` (stereo unspecified), the AC50 – broadly, the midpoint of the concentration-response curve, whichever way the signal moves – is 0.447 µM (active).
With `O=C(Nc1cccnc1)c1ccc2snnc2c1`, the concentration at half-maximal activity (AC50) was 15.8 µM (active).
`Cc1ccc(C)c(NC(=O)C2(C)CC3c4ccccc4C2c2ccccc23)c1` (stereo unspecified): the AC50 is 0.2 µM (active).
On to `CCn1c(SCC(=O)c2ccc3ccccc3c2)nnc1-c1cccs1`, for which the AC50 was 14.1 µM (active).
For `NC(=O)Nn1c(CCC(=O)O)ccc1-c1ccc(F)cc1`, the “activity, negative = inhibition” value was -2.11% (inactive).
On the same count and under the same terms, in the case of `O=C(NCCO)c1cc2c(s1)CCC2` it was 23.4% (inactive).
`COC(=O)c1cc(OC)c(OC)cc1NC(=O)CSc1ccc(C)cc1`: the “activity, negative = inhibition” value was 7.75% (inactive).
Turning to `Cc1ccccc1S(=O)(=O)c1c(C)cc(-c2ccccc2)[nH]c1=O`, the “activity, negative = inhibition” value was -6.01% (inactive).
Still for that read-out and setting: the figure for `Cn1c(=O)c(-c2cccc(C#N)c2)nc2cnc(Oc3ccccc3)nc21` is -1.53% (inactive).
On to `O=C(c1cnccn1)N1CCC2(CC1)CCN(c1ccccn1)CC2`, for which the “activity, negative = inhibition” value is -5.17% (inactive).
Same read-out and setting: the figure for `Cc1cccc(N2CCN(C(=O)CSCc3c(C)noc3C)CC2)c1C` is -27.5% (inactive).
On the same count and under the same terms, the figure for `COc1cccc(Nc2ncc3nc(C)c(=O)n(-c4ccccc4)c3n2)c1` is -7.35% (inactive).
As to `CCNc1ncc2nc(-c3cccc(C#N)c3)c(=O)n(CCC#N)c2n1`, the AC50 was 0.0316 µM (active).
Regarding `OCCN1CCOCCOCCN(CCO)CCN(CCO)CC1`, the “activity, negative = inhibition” value is 26.6% (inactive).
`Cc1ccc(C)c(-c2cc(C(=O)Nc3nccs3)c3ccccc3n2)c1`: the “activity, negative = inhibition” value was -20.1% (inactive).
The same measure, in the same setting: in the case of `COC(=O)C/C=C\[C@@H](C)[C@@H](/C=N\O[C@@H](C)c1cc(-c2c(C)cc(C)cc2C)no1)OC` it was -10.8% [at 11.4 µM] (inactive); in that of `CN1CCc2[nH]nc(-c3n[nH]c4c3CN(C)CC4)c2C1`, 11.7% [at 11.4 µM] (inactive); in that of `O=C(c1cc(C(F)(F)F)cc(C(F)(F)F)c1)N1CCC2(CC1)CCN(c1ccccn1)CC2`, 0.968% (inactive).
`Cc1cccc(NC(=O)Cn2c(=O)n3nc(CCn4nc(C)cc4C)nc3c3ccccc32)c1`: the AC50 was 14.1 µM (active).
On to `CCC[C@@H]1C[C@@]1(CCC)C(NC(=O)OCc1ccccc1)c1ccc(-c2ccccc2)cc1` (stereo partly specified), for which the AC50 was 7.94 µM (active).
For `COc1ccc(C(=O)N/C(=C/c2cccs2)C(=O)NCCCn2ccnc2)cc1OC`, the “activity, negative = inhibition” value is -6.39% (inactive).
Turning to `O=C(c1cccc(F)c1)N1CCC2(CCCN(c3cccc(-c4ccccc4)c3)C2)CC1`, the “activity, negative = inhibition” value is -11.4% (inactive).
Same read-out and setting: the figure for `N#CCCn1c(=O)c(-c2ccc(F)cc2)nc2cnc(OCc3ccccc3)nc21` is 8.49% (inactive); for `N#CC(CC(=O)O)=C(c1ccccc1)c1ccccc1` it is 9.93% [at 11.4 µM] (inactive).
With `CC1(C)CC2(CC(C)(C(=O)CSc3nc4ccccc4s3)OC2=O)C(=O)O1` (stereo unspecified), the “activity, negative = inhibition” value was -16.7% (inactive).
Still for that read-out and setting: in the case of `NC(=O)C[C@H](N)C(N)=O` it was -0.87% [at 11.4 µM] (inactive); in that of `COc1cc2cc(CN(CCCO)S(=O)(=O)c3ccccc3Cl)c(=O)[nH]c2cc1OC`, 5.86% (inactive); in that of `COc1ccc(-c2nc3cnc(N4CCN(C)CC4)nc3n(C)c2=O)cc1`, -1.16% (inactive).
In the case of `Cn1cccc1C(=O)N1CCC2(CC1)CCN(c1cccc(-c3ccccc3)c1)CC2`, the “activity, negative = inhibition” value was -1.91% (inactive).
Same read-out and setting: in the case of `COc1ccc(-n2c(=O)c(-c3ccccc3)nc3cnc(N4CCOCC4)nc32)cc1` it was -0.0357% (inactive); in that of `O=C(O)CS(=O)c1ccc2c3c(cccc13)C(=O)c1ccccc1-2` (stereo unspecified), 21.8% [at 11.4 µM] (inactive).
Consider `NS(=O)(=O)c1ccc(NCc2ccccc2OCc2ccccc2F)cc1`, for which the AC50 was 15.8 µM (active).
Still for that read-out and setting: in the case of `Cc1cnc(CNc2ncnc3ccc(-c4ccccc4Cl)cc23)cn1` it was 15.8 µM (active).
`Clc1ccc(CC[C@H](Cn2ccnc2)Sc2c(Cl)cccc2Cl)cc1`: the concentration at half-maximal activity (AC50) is 1.26 µM (active).
For the molecule `Nc1c2c(nc3ccccc13)CCC[C@H]2O`, the “activity, negative = inhibition” value was -6.84% (inactive).
The same measure, in the same setting: the figure for `COc1ccccc1CCn1c(=O)c(-c2cn(C)c3ccccc23)nc2cncnc21` is -10.1% (inactive).
On the same count and under the same terms, the figure for `Cc1cc(C)c(C(N)=O)c(NC(=O)Nc2ccccc2)n1` is -1.35% (inactive).
For `CCn1nc2cc(C(=O)NCC34CC5CC(CC(C5)C3)C4)ccc2c1OC`, the “activity, negative = inhibition” value is 10.9% (inactive).
On to `COc1cccc(Nc2ncc3nc(-c4ccc(F)cc4)c(=O)n(C)c3n2)c1`, for which the “activity, negative = inhibition” value is -1.2% (inactive).
On the same count and under the same terms, in the case of `C[C@H]1COC(=O)[C@H](Cc2ccccc2)NC(=O)[C@@H](C)COC(=O)[C@H](Cc2ccccc2)NC1=O` it was 13.8% [at 11.4 µM] (inactive).
With `COc1cccc(-c2cc(NCc3ccccc3)ncn2)c1`, the concentration at half-maximal activity (AC50) was 12.6 µM (active).
With `O=[N+]([O-])c1ccc(/C=N/n2c(COc3ccccc3)n[nH]c2=S)cc1`, the “activity, negative = inhibition” value is -10.7% (inactive).
The same measure, in the same setting: in the case of `C/C(=N\NC(=O)c1cccc(F)c1)c1ccc(Br)s1` it was -1.08% (inactive); in that of `COc1ccc(CCNC(=O)Cn2cnc3c2c(=O)n(C)c(=O)n3C)cc1OC`, 2.41% (inactive).
Still for that read-out and setting: in the case of `CCC(C)[C@H](NC(=O)Nc1ccc(Oc2ccccc2)cc1)C(=O)O` (stereo partly specified) it was 11.5% (inactive); in that of `CC(=O)Nc1nc(NC(C)=O)c2[nH]c(CO)nc2n1`, -2.84% [at 11.4 µM] (inactive); in that of `COc1ccc(-n2c(CNC(=O)c3ccc(S(=O)(=O)N4CCCC4)cc3)n[nH]c2=S)cc1`, -4.46% (inactive).
As to `Cc1ccccc1-c1cc(NCc2cccnc2)ncn1`, the AC50 result is “inactive”.
For `O=C(OCc1ccc(Cl)cc1)c1ccccc1C(=O)c1ccccc1`, the “activity, negative = inhibition” value is -25% (inactive).
Still for that read-out and setting: in the case of `C[C@H]1[C@@H](O)[C@@H](C)\C=C/C=C\C=C/C=C\C=C/C=C\C=C/[C@@H](O[C@H]2O[C@@H](C)[C@@H](O)[C@@H](N)[C@@H]2O)C[C@@H]2O[C@](O)(C[C@@H](O)C[C@@H](O)[C@@H](O)CC[C@@H](O)C[C@@H](O)CC(=O)O[C@H]1C)C[C@@H](O)[C@H]2C(=O)O` (stereo in doubt) it was 0.587% [at 25.6 µM] (inactive); in that of `Cc1cc(=O)oc(C)c1C(=O)NCc1ccccn1`, 6.42% (inactive).
With `Cn1c(-c2sccc2OCc2ccccc2)n[nH]c1=S`, the “activity, negative = inhibition” value was -13.7% (inactive).
For the molecule `Cc1[nH]c2ccccc2c1-c1cc(-c2cc(-c3c(C)[nH]c4ccccc34)on2)no1`, the activity, negative = inhibition is 5.28% [at 11.4 µM] (inactive).
On to `O=C(c1cccc(F)c1)N1CCC[C@@]2(CCN(c3ccccc3)C2)C1`, for which the “activity, negative = inhibition” value is -6.42% (inactive).
For `Cc1cc2nc(CCN(C(=S)NCC(C)C)C3CCCC3)[nH]c2cc1C`, the concentration at half-maximal activity (AC50) is 1.12 µM (active).
For `CCN(CC)CCOC(=O)C(c1ccccc1)c1ccccc1`, the concentration at half-maximal activity (AC50) is 5.01 µM (active).
Turning to `Cc1ccnc(NS(=O)(=O)c2ccc(N=[N+]=[N-])cc2)n1`, the activity, negative = inhibition was 10.7% [at 11.4 µM] (inactive).
The same measure, in the same setting: in the case of `CCOC(=O)Cn1nc(C)n(-c2ccc(C)cc2)c1=O` it was -4.78% (inactive).
Turning to `Cn1c([N+](=O)[O-])cnc1COC(N)=O`, the activity, negative = inhibition is 1.78% [at 25.6 µM] (inactive).
On to `COc1ccc(N(CC(=O)NN=C2CCCC2)S(=O)(=O)c2ccccc2)cc1`, for which the “activity, negative = inhibition” value is -23.6% (inactive).
Still for that read-out and setting: in the case of `Cn1c(=O)c2c(ncn2C[C@@H](O)CO)n(C)c1=O` it was 0.0743% [at 25.6 µM] (inactive).
Still for that read-out and setting: in the case of `NS(=O)(=O)c1cc(C(=O)O)cc(N2CCCC2)c1Oc1ccccc1` it was 1.59% [at 25.6 µM] (inactive); in that of `Cc1cc(C)cc(Oc2nn[nH]n2)c1`, 2.45% (inactive); in that of `CCCCNC(=O)CCC(=O)Nc1ccc2nc(N3CCOCC3)cc(C)c2c1`, 0.308% (inactive).
